# Assay results from publication PMC5540273 (PLoS ONE, 2017).
# Read-outs that look alike come from different tables or passages of the source.
# Legend:
# PLK2 = conditions: concentration: 1 μM, replicates: in singlicate; n = 1
# PLK3 = conditions: concentration: 1 μM, replicates: in singlicate; n = 1
# PLK4 = conditions: concentration: 1 μM, replicates: in singlicate; n = 1
# PRKCD = conditions: n = 1
# PRKCE = conditions: concentration: 1 μM, replicates: in singlicate; n = 1
# PRKCH = conditions: concentration: 1 μM, replicates: in singlicate; n = 1
# PRKCI = conditions: n = 1
# PRKCQ = conditions: concentration: 1 μM, replicates: in singlicate; n = 1
# PRKD1 = conditions: concentration: 1 μM, replicates: in singlicate; n = 1
# PRKD2 = conditions: concentration: 1 μM, replicates: in singlicate; n = 1
# [1] = concentration: 1 μM, replicates: in singlicate
# 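Further: KINOMEscan kinase panel screen.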
SMILES,%Inh (PLK2),%Inh (PLK3),%Inh (PLK4),%Inh (PRKCD; [1]),%Inh (PRKCE),%Inh (PRKCH),%Inh (PRKCI; [1]),%Inh (PRKCQ),%Inh (PRKD1),%Inh (PRKD2),%Inh (PRKCD; 1 µM),%Inh (PRKCI; 1 µM)
COc1cccc(NC(=O)NC2CCN(c3ccnc(Nc4cc(OC)c(OC)c(OC)c4)n3)C2)c1 (stereo not shown) [GSK1379763],0%,12%,48%,0%,14%,0%,0%,0%,0%,0%,–,–
c1ccc(Oc2ccc(Nc3ccnc4cc(-c5ccc(CNCCN6CCOCC6)o5)ccc34)cc2)nc1 [GW567145],0%,0%,43%,0%,12%,4%,39%,4%,0%,13%,–,–
COc1cc(Nc2ncc3c(C)nc(-c4cc5ccccc5[nH]4)n3n2)cc(OC)c1OC [GW869516],23%,24%,0%,43%,0%,0%,45%,0%,0%,0%,–,–
COc1cccc(C2=C(Nc3ccc(Cl)c(C(=O)O)c3)C(=O)NC2=O)c1 [SB-390769],100%,100%,1%,0%,32%,25%,21%,0%,0%,6%,–,–
Cl.Cl.NCC(C(=O)Nc1cc(Br)c(-c2ccnc3[nH]ccc23)s1)c1ccccc1 (stereo not shown) [GSK1269851],16%,2%,0%,70%,58%,63%,26%,73%,0%,0%,–,–
CCn1c(-c2nonc2N)nc2c(C#CC(C)(C)O)ncc(OCCCCN)c21.O=C(O)C(F)(F)F.O=C(O)C(F)(F)F [GSK507274],0%,0%,0%,–,98%,97.7%,–,86%,29%,23%,91%,78%
C[C@@H](Oc1cc(-n2cnc3cc(-c4ccnc(NCCS(C)(=O)=O)c4)ccc32)sc1C(N)=O)c1ccccc1Cl [GSK907232],99.2%,99.4%,32%,11%,3%,0%,9%,31%,0%,0%,–,–
COc1cc(Nc2nccc(N3CCC(NC(=O)Nc4cccc(C(C)=O)c4)C3)n2)cc(OC)c1OC (stereo not shown) [GSK1379753],0%,0%,54%,5%,0%,0%,25%,0%,0%,0%,–,–
O=C(Nc1cccc(-c2nn3ncccc3c2-c2ccnc(Nc3ccccc3)n2)c1)c1c(F)cccc1F [GSK198271],55%,82%,1%,0%,8%,16%,9%,48%,27%,20%,–,–
CN(C)S(=O)(=O)c1cc(-c2ccc3nccc(-c4cccc(S(N)(=O)=O)c4)c3c2)cnc1N [GSK1669921],2%,0%,0%,0%,15%,29%,7%,10%,0%,0%,–,–
COc1ccc(-c2coc3ccc(-c4nnc(SCc5ccc(OC)c(C(F)(F)F)c5)o4)cc23)cc1,15%,14%,8%,9%,0%,0%,0%,0%,0%,0%,–,–
Nc1ncnc2c1nc(-c1ccccc1)n2-c1ccccc1 [SKF-97293],38%,16%,26%,14%,35%,9%,13%,0%,5%,0%,–,–
CCc1ccc(-c2ccc3c(c2)-c2c(cnn2C)S(=O)(=O)N3C)cc1,4%,2%,14%,0%,17%,0%,2%,23%,0%,14%,–,–
FC(F)(F)c1ccc(/C=C/c2cncnc2Nc2ccc3[nH]c(Cc4ccccc4)nc3c2)cc1 [GW709199],0%,0%,0%,25%,0%,0%,55%,0%,0%,3%,–,–
Cc1occc1-c1ncc(OC[C@@H](N)Cc2c[nH]c3ccccc23)cc1-c1ccc2[nH]nc(C)c2c1.O=C(O)C(F)(F)F [GSK682037],0%,0%,0%,100%,99.8%,97.5%,28%,97.7%,90%,99.6%,–,–
O=C(Nc1cccc(-c2nn3ccccc3c2-c2ccnc(Nc3cccc(F)c3)n2)c1)c1c(F)ccc(F)c1Cl [GSK357952],0%,2%,0%,8%,0%,31%,0%,38%,21%,0%,–,–
